ELG1 DNA repair: ELG1-dependent DNA repair inhibition. HEK293T ELG1-luciferase reporter, luminescence, 16 h; DNA damage induced by 5-fluorouridine. Potency, µM (series often up to 46.1 µM), for the others: top-dose activity change, negative = inhibition, hits mostly inhibitors. 2.3% of 330,000 active; also: % is scaled to controls: 0 for no effect and ±100 for the full control effect; nearly all actives have a fitted effect of over 55% in size
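Reporter activity after DNA damage by 5-fluorouridine is monitored. Compound-treated cells incubate 16 hr at 37 °C, then ONE-Glo is added for 30 min before luminescence reading.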
ELG1 genotox: inducers of genotoxicity in HEK293T ELG1-luciferase cells | HEK293T ELG1-luciferase reporter, luminescence, 16 h | Potency, µM (top dose mostly 46 µM), inactives show at the top dose activity change, positive = activation, most hits filed as activators | 1.3% of 330,000 active | AID 504466; also: % of control where 0% means no effect; nearly all actives have a fitted effect of over 60% in size
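16 hr compound incubation (37 °C, 5% CO2) of HEK293T cells carrying luciferase-tagged ELG1; luciferase then measured by ONE-Glo luminescence after 30 min at RT.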
NPC1 prom act: NPC1 promoter activation. Potency, µM (top dose mostly 9.22 µM), for inactives: at the highest dose activation, most hits filed as activators. Huh7 NPC1 promoter luciferase reporter, 24 h. 2.4% of 320,000 active; also: % of control where 0% means no effect; nearly all actives have a fitted effect of over 60% in size
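Stably transfected Huh7 (NPC1 promoter→luciferase), 1500 cells/well in Opti-MEM + 10% FBS, 2 h settle, then compound 24 h at 37 °C. Luminescence after 10 min with Amplite reagent.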
SMN2 splice enh: enhancers of SMN2 splice variant expression | HEK293 SMN2-luciferase splicing reporter, luminescence, 30-36 h | Potency, µM (top dose mostly 46.1 µM), for the others: at the top dose activity change, positive = activation, actives largely listed as activators | 2.8% of 210,000 active | AID 1458; also: % of control where 0% means no effect; nearly all actives have a fitted effect of over 55% in size
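HEK293 cells carry an SMN2 […]–luciferase reporter in which exon 7 inclusion puts luciferase in frame. Cells were plated 10-12 h before compound addition, then incubated 30-36 h at 37C. ONE-Glo luminescence was read; sodium butyrate at 4.5 mM final served as control.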
Rab9 prom act: Rab9 promoter activation | 2.8% of 320,000 active | Potency, µM (highest dose often 9.22 µM), for the others: at the highest dose activation, negative = inhibition, actives largely listed as activators | AID 485297 | Huh7 Rab9 promoter-luciferase reporter, luminescence, 24 h; also: % of control where 0% means no effect; nearly all actives have a fitted effect of over 60% in size
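Quantitative HTS format; Huh7 Rab9-luciferase reporter cells (1500/well) receive compound 2 h post-plating, incubate 24 h at 37 °C, then get luciferase reagent for 10 min before luminescence reading.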
FLuc modulator: counter-screen for miR-21 project: firefly luciferase inhibitors or activators; 6.9% of 360,000 active; P08659; purified FLuc, Km substrates, luminescence inhibition; Potency, µM (highest dose often 57.5 µM), without a hit: at the highest dose activity change, negative = inhibition, actives largely listed as inhibitors;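 also: plate controls were vehicle for no effect and reference inhibitor for full effect; nearly all actives have a fitted effect of over 55% in size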
Target sequence (P08659 whole entry, looked up): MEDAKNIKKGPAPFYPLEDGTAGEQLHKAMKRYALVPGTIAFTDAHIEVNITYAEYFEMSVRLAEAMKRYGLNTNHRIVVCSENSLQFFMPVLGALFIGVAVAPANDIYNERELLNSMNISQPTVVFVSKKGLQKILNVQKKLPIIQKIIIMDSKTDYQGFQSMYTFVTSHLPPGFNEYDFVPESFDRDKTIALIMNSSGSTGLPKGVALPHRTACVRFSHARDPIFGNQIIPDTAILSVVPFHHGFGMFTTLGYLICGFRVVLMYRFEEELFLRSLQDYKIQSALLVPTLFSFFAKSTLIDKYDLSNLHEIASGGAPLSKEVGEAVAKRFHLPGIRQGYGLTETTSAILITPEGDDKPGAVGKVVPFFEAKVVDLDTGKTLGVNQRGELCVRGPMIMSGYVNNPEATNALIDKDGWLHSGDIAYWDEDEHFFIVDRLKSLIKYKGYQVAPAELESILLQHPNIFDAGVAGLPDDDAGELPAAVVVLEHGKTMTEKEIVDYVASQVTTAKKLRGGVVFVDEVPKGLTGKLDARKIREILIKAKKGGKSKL
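Purified P. pyralis luciferase (10nM final) with 10uM D-luciferin and 10uM ATP (Km levels) in 50mM Tris acetate pH 7.5, 10mM Mg acetate, 0.01% Tween-20, 0.05% BSA; qHTS 6-point titration, ~60 µM downward; luminescence read.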
The depositor's hits bear a star; ? = inconclusive; nt = no result given; [ ] = dose if it differs, or a comment. Compounds with a hit are over-represented: about 9.3% of the library has one in this group of screens. Calls follow the shape of the dose curve; as a rule, active = well fitted curve in the direction sought with a large enough effect; inconclusive = small, poorly fitted or top-dose-only effect, or another doubt; inactive = no such curve, though single readings can be large; an effect the other way counts as inactive or inconclusive. Potency is read from the fitted curve at half-maximal effect.

SMILES | ELG1 DNA repair | ELG1 genotox | NPC1 prom act | SMN2 splice enh | Rab9 prom act | FLuc modulator
COC(=O)c1sc(NC(=O)COc2ccccc2)nc1C | ? | 18µM* | ? | 8% | ? | 17µM*
COc1ccc(CSc2nc3ncccc3[nH]2)cc1 | nt | nt | nt | nt | nt | 19µM*
CCn1c(/N=C/c2c[nH]c3ccccc23)nc2ccccc21 | 2% | 0% | 0% | nt | -3% | 0.54µM*
C/C(CC(=O)Nc1ccc2c(c1)OCCO2)=N\NC(=O)COc1ccccc1 | ? | 7% | -3% | nt | 1% | ?
CCC(=O)OC1=C(C(C)=O)N(Cc2ccccc2)S(=O)(=O)c2ccccc21 | nt | nt | nt | nt | nt | 4%
C/C(=C\C(=O)c1ccc(C)cc1)Nc1ccc(N2CCOCC2)cc1 | -3% | 0% | 0% | 9% | 14% | -1%
CSc1ccccc1NC(=O)c1cc(-c2cccnc2)nc2ccc(Br)cc12 | 23µM* | -9% | -4% | -26% | -6% | -12%
Cc1ccc(NC(=O)CS(=O)(=O)c2nc(-c3ccc(C)cc3)cn2-c2ccc(C)cc2)cc1 | nt | nt | nt | 18µM* | nt | ?
Cc1oc2c(c1C(=O)c1ccccc1)C(=O)C(=O)c1ccccc1-2 | ? | -19% | -46% | -93% | 8% | -5%
CSc1c(CC(=O)Nc2ccccc2)n(Cc2ccccc2)c2ccccc12 | -7% | 5% | -7% | -17% | 0% | 0%
COc1cccc(CN2c3ccccc3-c3nc(SCC(=O)Nc4ccccc4Cl)ncc3S2(=O)=O)c1 | nt | nt | nt | 1% | nt | -7%
CCOC(=O)C1C(=O)C=C(c2ccc(NS(C)(=O)=O)cc2)CC1c1ccco1 (configuration not stated) | 4% | -3% | -2% | -11% | 3% | -2%
COc1ccc(-n2ncc3c(NCC4CCCO4)ncnc32)cc1 (configuration not stated) | ? | 12% | 0.56µM* | 11µM* | 0.89µM* | 11µM*
O=C(Nc1cccc(S(=O)(=O)NC2=NCCCCC2)c1)c1cc(-c2ccccc2Cl)nc2ccccc12 | 23µM* | -7% | -2% | 1% | -3% | -2%
O=C(COC(=O)/C=C/c1ccc(Cl)cc1)NC1CCCCCC1 | 10% | 0% | -3% | nt | 11% | 0%
O=C(/C=C\Nc1ccc2c(c1)OCO2)c1ccccn1 | ? | ? | ? | -62% | ? | 0.076µM*
CCCC1(C)Nc2ccccc2-c2nc3ccccc3n21 (configuration not stated) | ? | 18% | 23% | -5% | ? | 19µM*
O=C(O)c1ccccc1N=Cc1c(O)n(-c2nccs2)c(=O)c2ccccc12 | ? | -8% | -2% | nt | 2% | -3%
O=C(CCn1cnc2ccccc21)N/N=C/c1ccc(O)cc1 | -4% | 1% | 0% | -13% | -5% | ?
CN(CCN1CCc2ccccc2C1)Cc1nc(Cc2ccccc2F)no1 | 1% | 1% | -2% | nt | -5% | 0%
Cc1cccc(Nc2nc(-c3ccc(F)c(C)c3)cs2)n1 | ? | 11% | 3.2µM* | nt | 4µM* | 6µM*
CC(C)(C)C(=O)NCCc1csc2nc(-c3ccc(F)cc3)nn12 | nt | nt | nt | nt | nt | 3%
COc1ccc(C(=O)O/N=C2\CCS(=O)(=O)c3sccc32)cc1 | 13% | 4% | -4% | nt | -4% | 1.9µM*
CCc1sc(Nc2cccc(C)c2)nc1-c1cc2cccc(OC)c2oc1=O | nt | nt | nt | nt | nt | 7.6µM*
COc1cccc(C(=O)N/N=C/c2ccc(OC3CSC3)cc2)c1 | 16% | ? | -4% | -39% | 10% | 15µM*
Cc1ccc(C)c(NC(=O)Cn2ncc3c(C)n(Cc4ccc(F)cc4)c(C)c3c2=O)c1 | nt | nt | nt | 5% | nt | 2%
COc1ccc(-c2cn3nc(N4CCC(C(=O)Nc5ccc(C)cc5)CC4)sc3n2)cc1 | nt | nt | nt | nt | nt | 1%
O=C(Nc1ccccc1Cl)c1ccc(-c2ccccn2)s1 | ? | ? | 2µM* | nt | 1.4µM* | 3.4µM*
